According to PubChem BioAssay AID504651 (National Center for Advancing Translational Sciences (NCATS), 2011):
The campaign covered roughly 360,000 compounds. About 130 (0.036%) were called active. The sample holds actives, similar compounds and a random draw of the others, so the mix is not that of the screen. Cut-off read from the data, not from the text of the source: active = potentiation above about 30%; inactive = the rest.

molecular target: D(1A) dopamine receptor (Homo sapiens) (UniProt P21728); assay: Potentiators of Human D1 Dopamine Receptor: qHTS; conditions: HEK293 TREx D1 cells, calcium flux, dopamine EC20 potentiation; at 10 µM; active compounds read high; note: 0% is about no effect
Description: Dopamine receptors (DARs) are involved in the etiology and/or therapy of a number of neuropsychiatric and endocrine disorders. For instance, all receptor-based antiparkinsonian drugs work via stimulating the D1 DAR subtype whereas all FDA-approved antipsychotic agents are antagonists of this receptor. […] There are three different types of allosteric modulators that we are seeking, two of which will stimulate or augment receptor signaling, allosteric agonists and potentiators, while the third, allosteric antagonists, will attenuate receptor signaling. The present primary screening assay measures compound potentiation of an EC20 dopamine response by tracking calcium flux in a […], inducible Hek293 Trex D1 cell line.
NIH Chemical Genomics Center [NCGC]
NIH Molecular Libraries Probe Centers Network [MLPCN]
Assay Submitter (PI): David Sibley
Freshly passaged cells are plated in 1536 well black, clear bottom plates at a density of 4000 cells/well in 3 ul of complete media containing 1x tetracycline inducer. After an overnight incubation at 30 C in 5% CO2, cells are loaded with 2 ul of the no wash Calcium Assay Kit (ABD Bioquest) and incubated at room temperature for 30 to 90 minutes. A 10 cycle (1 second/cycle) baseline measurement is taken and then the FDSS online 1536 pintool delivers 23 nl of compound library (as well as dopamine controls) to the plate. The plate is measured for kinetically at 1 cycle/sec for 180 seconds and is considered to be the agonist portion of the assay (eg, compounds which activate a positive calcium response during this portion are flagged as potential agonists). Following the 180 second read, 1 ul of an EC20 of dopamine is delivered by an onboard pipette head. Measurements are taken kinetically for an additional 180 seconds.

Chain of D(1A) dopamine receptor (Homo sapiens) (P21728 whole entry, looked up): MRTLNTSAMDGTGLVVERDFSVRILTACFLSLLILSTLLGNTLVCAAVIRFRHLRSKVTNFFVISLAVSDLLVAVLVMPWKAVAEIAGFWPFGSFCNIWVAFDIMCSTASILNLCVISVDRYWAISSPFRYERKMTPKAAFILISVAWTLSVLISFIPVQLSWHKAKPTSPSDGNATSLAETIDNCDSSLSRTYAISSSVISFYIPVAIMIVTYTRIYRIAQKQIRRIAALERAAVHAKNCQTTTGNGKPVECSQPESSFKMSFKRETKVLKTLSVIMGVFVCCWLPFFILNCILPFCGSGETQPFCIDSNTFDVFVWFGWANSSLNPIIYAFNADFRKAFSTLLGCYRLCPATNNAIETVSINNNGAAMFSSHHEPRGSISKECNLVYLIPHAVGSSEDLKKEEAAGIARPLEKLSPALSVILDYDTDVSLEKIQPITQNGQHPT

Q: How did the potentiation turn out when `COc1cc2c(cc1OC)C(c1cccc([N+](=O)[O-])c1)=NCC2` was run?
A: -1.3% (inactive)

Q: With `Cc1c(C(=O)N2CCCC2)oc2c1-c1nn(CC(=O)NCc3ccc(OC(C)C)cc3)cc1CC2` as the compound, how does the potentiation read?
A: -0.75% (inactive)

Q: Which potentiation does the source give for `COc1ccccc1N1CCN(C(CNC(=O)C(=O)NCc2ccc(C)cc2)c2cccnc2)CC1` (centres undefined) here?
A: 3.55% (inactive)

Q: With `CC1CCC2(CC1)N=C(c1ccccc1)C(=O)N2CC(=O)Nc1ccc(F)c(Cl)c1` (centres undefined) as the compound, how does the potentiation read?
A: -3.15% (inactive)

Q: Which potentiation does the source give for `O=C(CNC(=O)c1ccccc1)OC(C(=O)Nc1cc([N+](=O)[O-])ccc1F)c1ccccc1` (centres undefined) here?
A: 5.6% (inactive)

Q: `Cc1ccc2ccc3c(c2n1)NS(=O)(=O)c1ccccc1-3` was tested. Which potentiation did it give?
A: 1.45% (inactive)

Q: `Cc1ccc(-c2cc(C(=O)Oc3ccccc3Cl)no2)cc1C` was tested. Which potentiation did it give?
A: 0.6% (inactive)

Q: `COCCNC(=O)c1ccc2c(c1)N=C(C)c1cc(C)ccc1S2` was tested. Which potentiation did it give?
A: 0.1% (inactive)

Q: `Cc1ccc(NC(=O)c2ccc(CN3CC(=O)N4CCCCC4C3=O)cc2)c(Cl)c1` (centres undefined) was tested. Which potentiation did it give?
A: 1.5% (inactive)

Q: Which potentiation does the source give for `Cc1ccc(C)c(Cn2c(=O)n(CCC(=O)NCc3ccc4c(c3)OCO4)c(=O)c3sccc32)c1` here?
A: 0.75% (inactive)

Q: Which potentiation does the source give for `O=S(=O)(c1ccccc1)c1nc(-c2ccc(Cl)cc2Cl)oc1N1CCCCC1` here?
A: -2.95% (inactive)

Q: For `CCc1ccc(CN(Cc2ccco2)C(=O)c2ccccc2Cl)cc1`, which potentiation is on record?
A: -2.55% (inactive)

Q: With `O=C(NCC12CC3CC(CC(C3)C1)C2)c1cc2nc(-c3ccccc3)cc(C(F)(F)F)n2n1` as the compound, how does the potentiation read?
A: 0.55% (inactive)

Q: How did the potentiation turn out when `Cc1c(CCNC(=O)c2ccc(C(F)(F)F)cc2)sc2nc(-c3ccc(F)cc3)nn12` was run?
A: -2.3% (inactive)

Q: `O=C(CNC(=O)c1ccc(Cl)cc1Cl)OC(C(=O)Nc1cc(C(F)(F)F)ccc1Cl)c1ccccc1` (centres undefined) was tested. Which potentiation did it give?
A: -4% (inactive)

Q: `Cc1ccc(C2CCN(C(=O)c3cnn(-c4ccccc4Cl)c3C3CCN(C(=O)OC(C)(C)C)CC3)C2)cc1` (centres undefined) was tested. Which potentiation did it give?
A: 2% (inactive)

Q: With `Cc1oc2ncnc(N3CCOCC3)c2c1C(=O)NCCc1ccccc1` as the compound, how does the potentiation read?
A: 2.6% (inactive)

Q: Which potentiation does the source give for `Cn1c(=O)n(Cc2c(F)cccc2Cl)c(=O)c2c1nc1n2CCN1c1ccc(F)cc1` here?
A: -3.15% (inactive)

Q: Which potentiation does the source give for `O=[S+]([O-])(c1ccc(OC(F)(F)F)cc1)N1CCN([S+](=O)([O-])c2ccc3c(c2)OCCO3)CC1` here?
A: 5.85% (inactive)

Q: For `CCOc1ccccc1C(=O)NC1(C(F)(F)F)NC(=O)N(CCc2ccc(OC)c(OC)c2)C1=O` (centres undefined), which potentiation is on record?
A: -3.95% (inactive)

Q: How did the potentiation turn out when `CCOC(=O)Cn1c(=O)n(-c2ccccc2OC)c2nc(-c3cccc(F)c3)nc(C(N)=O)c21` was run?
A: -1.3% (inactive)

Q: `Cc1ccc(S(=O)(=O)NC(N)=NCCC[C@@H](NC(=O)CNC(=O)c2ccccc2)C(=O)Nc2cc(C(F)(F)F)ccc2Cl)cc1` was tested. Which potentiation did it give?
A: 5.3% (inactive)

Q: `CC(C)CCN(C(=O)Nc1ccc(Cl)c(Cl)c1)C(C)c1cccs1` (centres undefined) was tested. Which potentiation did it give?
A: -1.95% (inactive)

Q: With `COc1ccc(OC)c(-c2nc(C(N)=O)c3c(n2)n(-c2ccc4c(c2)OCO4)c(=O)n3C)c1` as the compound, how does the potentiation read?
A: 0.75% (inactive)

Q: Which potentiation does the source give for `COc1ccc(C2C3=C(CCCC3=O)N(CC(=O)O)C3=C2C(=O)CCC3)cc1` here?
A: 1% (inactive)

Q: With `COc1ccc(C2=NC(c3ccncc3)=Nc3ccc(Br)cc3N2)cc1` as the compound, how does the potentiation read?
A: 3.45% (inactive)

Q: With `CCc1nn(CC(=O)NCC(C)c2ccccc2)c(=O)c2cc3occc3n12` (centres undefined) as the compound, how does the potentiation read?
A: -5.55% (inactive)

Q: How did the potentiation turn out when `Cc1cc(C)cc(NC(=O)c2cnc3sc(N4CCCC4)nn3c2=O)c1` was run?
A: -4.45% (inactive)

Q: `O=S(=O)(c1ccc2c(c1)OCCO2)N1CCN(S(=O)(=O)c2cc(F)ccc2F)CC1` was tested. Which potentiation did it give?
A: -0.7% (inactive)

Q: How did the potentiation turn out when `CCOC(=O)C1CCCN(C(=O)c2ccc3c(c2)sc2nc(-c4ccc(CC)cc4)cn23)C1` (centres undefined) was run?
A: -1.95% (inactive)

Q: `Cc1ccc(-c2nc(SCc3ccc(Br)cc3)n3[nH]c(=O)cc3n2)cc1` was tested. Which potentiation did it give?
A: -0.15% (inactive)

Q: With `N#Cc1nc(Nc2cc(F)cc(Cl)c2)nc(NC2CCCC2)n1` as the compound, how does the potentiation read?
A: -0.2% (inactive)

Q: With `CN1CCN(c2ccccc2NC(=O)COc2ccc(C3CCCCC3)cc2)CC1` as the compound, how does the potentiation read?
A: 37.7% (active)

Q: Which potentiation does the source give for `Cc1ccc(Cn2c(C)c3cnn(CC(=O)NCc4ccccc4)c(=O)c3c2C)cc1` here?
A: -1.5% (inactive)

Q: With `Cc1ccc(Cl)cc1N1CCN(C(=O)CN2C(=O)COc3ccc(S(=O)(=O)N4CCOCC4)cc32)CC1` as the compound, how does the potentiation read?
A: 4.75% (inactive)

Q: `CCOc1ccccc1NC(=O)COc1ccc(S(=O)(=O)N2CCCC2)cc1` was tested. Which potentiation did it give?
A: -4.6% (inactive)

Q: For `O=C(NCCc1ccccc1)c1ccc2c(c1)N(Cc1ccc(F)cc1)C(=O)c1ccccc1S2(=O)=O`, which potentiation is on record?
A: 2.25% (inactive)

Q: With `O=C(CSc1nc2nccnc2c(=O)n1CCc1c[nH]c2ccccc12)Nc1ccccc1F` as the compound, how does the potentiation read?
A: -3.65% (inactive)

Q: `COc1cccc(C(=O)NC2CCN(C#N)CC2)c1` was tested. Which potentiation did it give?
A: -6.95% (inactive)

Q: How did the potentiation turn out when `COc1ccc(-n2ccn(CC(=O)Nc3ccc(C)c(C)c3)c(=O)c2=O)cc1OC` was run?
A: -0.8% (inactive)

Q: `Cc1cccc(Cn2c(=O)n(CCC(=O)NCCc3ccc(Cl)cc3)c(=O)c3sccc32)c1` was tested. Which potentiation did it give?
A: 0.55% (inactive)

Q: How did the potentiation turn out when `Cc1noc(C)c1-c1ccc2ncnc(NCc3ccc(F)c(F)c3)c2c1` was run?
A: -4.15% (inactive)

Q: With `COc1ccccc1N1CCN(CCCNC(=O)c2cnn(-c3ccccc3Cl)c2C2CCN(C(=O)OC(C)(C)C)CC2)CC1` as the compound, how does the potentiation read?
A: -8.55% (inactive)

Q: Which potentiation does the source give for `CCOc1ccc(C2C3=C(CCCC3=O)N(CC(=O)O)C3=C2C(=O)CCC3)cc1` here?
A: 36% (active)

Q: How did the potentiation turn out when `CN(C(=O)c1ccc2c(c1)N(Cc1cccc(Cl)c1)C(=O)c1ccccc1S2=O)C1CCCCC1` (centres undefined) was run?
A: 0.2% (inactive)

Q: With `CCOc1ccc(N2CC(C)Cn3c2nc2c3c(=O)n(Cc3c(F)cccc3Cl)c(=O)n2C)cc1` (centres undefined) as the compound, how does the potentiation read?
A: 1.1% (inactive)

Q: For `O=C(COc1ccc(Cl)cc1)N(Cc1ccco1)Cc1ccco1`, which potentiation is on record?
A: 1.05% (inactive)

Q: `COc1cc(-c2cc3n(C)c(C)c(CCC(=O)Nc4ccc(F)cc4)c(=O)n3n2)cc(OC)c1OC` was tested. Which potentiation did it give?
A: 0.6% (inactive)

Q: Which potentiation does the source give for `Cc1c(-c2nc(-c3ccc4c(c3)OCO4)no2)nnn1-c1ccc(Br)cc1F` here?
A: -2.8% (inactive)

Q: For `CCCOc1ccc(NC(=O)CC2C(=O)N(c3ccccc3)C(=O)N2Cc2ccco2)cc1` (centres undefined), which potentiation is on record?
A: -2.9% (inactive)

Q: With `Cc1cccc(NC(=O)C2CCCN2S(=O)(=O)c2cccc3nsnc23)c1C` (centres undefined) as the compound, how does the potentiation read?
A: -2.95% (inactive)

Q: How did the potentiation turn out when `COC(=O)c1ccc(C2C(C(=O)Nc3ccccc3)=C(C)Nc3nc4ccccc4n32)cc1` (centres undefined) was run?
A: -1.75% (inactive)

Q: With `Cc1ccc(C)c(CNC(=O)c2cc3ccccn3n2)c1` as the compound, how does the potentiation read?
A: -6.6% (inactive)

Q: With `CCN1CCN(c2cc(C)c3cc(NC(=O)c4cc(Cl)ccc4OC)ccc3n2)CC1` as the compound, how does the potentiation read?
A: -1.15% (inactive)
